Rows were chosen to be rich in hits. Some 21% of all compounds tested hit in one or more screens of this group.
Pf growth 96h = inhibits malaria parasite growth, 96 h; Potency, µM (series often up to 28.7 µM), without a hit: at the top dose activity change, negative = inhibition, most hits filed as inhibitors; P. falciparum luciferase reporter growth, 96 h; actives 6.9% (n = 320,000); note: potency is the fitted concentration of half-maximal effect; % is set by controls: 0 for no effect and ±100 for the full control effect
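Two parasite generations (96 h, 37 C, 5% CO2) of compound exposure in infected erythrocytes (0.05% parasitemia, 2% hematocrit). Luciferase-reporter P. falciparum; decreased luminescence indicates inhibited growth, aimed at apicoplast-acting delayed death.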
Shiga inhibitor = blocks Shiga toxin action in Vero cells. actives 9.2% (n = 290,000). inhibition, % at 38.7 µM. Vero cells, Shiga toxin protein synthesis inhibition reporter; in the data active = inhibition mostly above about 28%, no sharp cut-off; inactive = mostly below about 43%; note: 0% is about no effect
Pf growth 48h = P. falciparum growth inhibition at 48 hours (one generation). P. falciparum luciferase growth in erythrocytes, 48 h. Potency, µM (titrated, usually from 28.7 µM), for the others: top-dose activity change, negative = inhibition, usual class: inhibitors. actives 5.9% (n = 310,000). AID 504832; note: potency is the fitted concentration of half-maximal effect; % is set by controls: 0 for no effect and ±100 for the full control effect
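First compound was added to culture medium, then infected red cells at 0.1% parasitemia and 2% hematocrit (final). After incubation at 37 C under 5% CO2, luciferase detection reagent was dispensed and light output recorded.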
HCMV antiviral = blocks human cytomegalovirus replication; HFF cells, HCMV-luciferase reporter, 72 h; hits give low values; activity change, negative = inhibition, % at 57.5 µM; actives 4.5% (n = 410,000); in the data active = activity change below about -60%; inconclusive = no clear call, values can overlap the other calls; inactive = above about -39%; note: % is set by controls: 0 for no effect and ±100 for the full control effect
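Steps: HFFs plated, 16 h 37C; compounds added; HCMV-luciferase added to MOI 1 PFU/cell; 72 h 37C; OneGlo reagent, 5 min room temperature; luminescence read, normalized to controls.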
HCV inh = HCV inhibition; actives 3.4% (n = 340,000); Huh7.5.1 HCVcc-Cre infection, luciferase reporter, 44 h; Potency, µM (titrated, usually from 41.8 µM), without a hit: at the highest dose activity change, negative = inhibition, actives largely listed as inhibitors; note: potency is the fitted concentration of half-maximal effect; % is set by controls: 0 for no effect and ±100 for the full control effect
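Infectious HCVcc-Cre (~0.5 moi) was added to cells just after compound, with cells seeded 4 h earlier at 1,000 per well. Luciferase activity after 44 h culture reported infection; substrate was incubated 15 min at room temperature before reading.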
CHX counter = counter-screen hit for Shiga toxin inhibitors, cycloheximide; max response, %; cell reporter, cycloheximide protein synthesis inhibition counterscreen; actives 12% (n = 300,000); AID 2314; in the data active = max response mostly above about 13%, no sharp cut-off; inactive = mostly below about 14%; note: read at 38.3 µM for the half of the compounds with a filed dose; 0% is about no effect
An asterisk follows results filed as active; ? = inconclusive; . = no result shown; + = active, no number. Unless noted, calls come from the whole dose curve; as a rule, active = well fitted inhibition curve with a large enough effect; inconclusive = small, poorly fitted or top-dose-only effect, or another doubt; inactive = no such curve, though single readings can be large or run the other way.

SMILES	Pf growth 96h	Shiga inhibitor	Pf growth 48h	HCMV antiviral	HCV inh	CHX counter
COc1ccc(CC(=O)NNS(=O)(=O)c2ccccc2[N+](=O)[O-])cc1	4.65µM*	-5.8	24.4%	-28.7	16.0%	-1.7
COc1cccc(OC)c1C(=O)NC(C)C12CC3CC(CC(C3)C1)C2 (stereo unspecified)	?	-9.0	.	2.7	9.1%	-0.1
Cc1nn(-c2ccccc2[N+](=O)[O-])c(=O)c2ccccc12	8.8%	31.9	44.5%	74.7	-0.3%	0.6
COC(=O)C(c1ccccc1)(c1cn(C)c2ccccc12)C(Nc1ccccc1)c1ccccc1 (stereo unspecified)	.	.	.	-24.5	.	.
CC(=O)c1c(C)[nH]c(C(=O)OCc2ccccc2)c1C	?	119.9*	128.1%	0.0	?	37.8*
CN1C(=O)CC(=O)N(C)c2cc(S(=O)(=O)N(C)Cc3ccccc3)ccc21	40.3%	-1.4	10.8%	-33.9	1.7%	-2.2
Cc1cc(C)n(C(C)CC(=O)NCc2ccc(Cl)cc2)n1 (stereo unspecified)	.	.	.	-11.4	.	.
CSc1cccc(Nc2nc3c(S(=O)(=O)c4ccccc4)nnn3c3ccc(Cl)cc23)c1	.	.	.	-1.6	.	.
COc1ccc(CN2CCCC(CNC(=O)c3ccc(F)cc3)C2)c(C)c1C (stereo unspecified)	10.4µM*	-28.9	-16.6%	15.4	-7.4%	-3.4
Cn1c2c(c(=O)n(C)c1=O)C(c1ccccc1[N+](=O)[O-])CC(=O)N2 (stereo unspecified)	.	.	.	11.8	.	.
Cc1ccc(-c2nc3sc4c(c3c(=O)n2N)CCCC4)cc1	7.38µM*	37.8	.	118.6	?	59.2*
CCC(C)NC(=O)c1cc2cc3ccc(OC)cc3nc2o1 (stereo unspecified)	8.5%	38.7*	?	-1.4	?	29.9*
COc1ccc(S(=O)(=O)NCCCN2CCCC2=O)c(OC)c1	-1.7%	13.9	7.8%	62.8	1.7%	-0.5
O=C(Nc1ccc(Cn2cccn2)cc1)c1ccc(COc2cccc(Br)c2)cc1	?	21.7	.	59.0	10µM*	18.6*
O=C(/C(N=Nc1cccc(C(F)(F)F)c1)=C(/O)c1cccs1)C(F)(F)F	5.22µM*	66.3*	?	162.9	?	35.5*
COc1cccc(Nc2cc3c(cn2)cc(-c2cccc(C(F)(F)F)c2)n3C)c1	.	.	.	-80.1*	.	.
CN(C)c1ccc(-c2noc(C3CCN(S(=O)(=O)c4cccc(Cl)c4)CC3)n2)cc1	0.185µM*	-8.7	?	?	?	2.7
CC(C)(C)c1ccc(C(=O)c2cn[nH]c2-c2ccccc2O)cc1	?	58.3*	-29.0%	121.3	-6.3%	41.9*
CN(c1ccc(F)cc1)S(=O)(=O)c1ccc(Cl)c(C(=O)OCC(=O)NCc2ccco2)c1	46.3%	34.9	2.4%	-0.8	7.6%	20.8
CN(Cc1cn(Cc2cccc(Cl)c2)nn1)C1CN(Cc2cn(Cc3cccc(Cl)c3)nn2)S(=O)(=O)C1 (stereo unspecified)	.	.	.	-24.2	.	.
COc1cc(C2C(C(C)=O)=C(O)C(=O)N2c2ccc(Br)cn2)ccc1O (stereo unspecified)	?	-6.9	20.9%	-6.7	10.3%	-1.1
C[N+](C)(C)CCOC(=O)CBr	5.9%	.	8.2%	-34.9	?	.
CN(C)N1C(=O)c2c(Cl)c(Cl)c(Cl)c(Cl)c2C1=O	.	.	.	10.3	18.8%	.
Cc1ccc(Nc2ccccc2)cc1	?	12.9	-10.5%	-14.2	15.7%	19.0*
COc1ccccc1-c1n[nH]c(=S)n1-c1ccccc1	13.1µM*	14.5	90.4%	18.4	8.6%	19.7*
SMILES	Pf growth 96h	Shiga inhibitor	Pf growth 48h	HCMV antiviral	HCV inh	CHX counter
Cc1ccc2nc(-c3ccc(Cl)cc3)c(Cc3ccsc3)n2c1	.	.	.	-23.5	.	.
Cc1ccc(C)c(Cn2c(=O)n(CCCCCC(=O)NCc3ccc4c(c3)OCO4)c(=O)c3sccc32)c1	.	.	.	-6.6	.	.
COc1cccc(NC(=O)Nc2cc(C(=O)NC(C)C)ccc2N2CC3CC(C2)c2cccc(=O)n2C3)c1 (stereo unspecified)	-9.3%	-1.9	11.7µM*	?	-4.1%	20.6
Cc1cccc(C)c1OCc1cc(C(=O)N2CCNC(=O)C2)no1	?	16.2	-3.8%	-36.3	2.4%	23.7*
CCOc1ccc(N(CC(=O)NC(C(C)C)C(C)C)S(=O)(=O)c2ccc(OC)c(OC)c2)cc1	-4.1%	15.6	?	-12.4	10µM*	-2.7
O=[N+]([O-])c1cc([N+](=O)[O-])c2cc(-c3cccnc3)[nH]c2c1	.	.	.	?	-26.5%	.
CCOC(=O)c1[nH]c2ccccc2c1NC(=O)c1ccc(C)c(C)c1	.	.	.	-6.3	.	.
COC(=O)c1cccc(Nc2cc(C)nc(-c3ccccc3O)n2)c1	107.9%	14.1	?	33.1	0.794µM*	-0.9
O=C(CC12CC3CC(CC(C3)C1)C2)NCC(c1ccc(F)cc1)N1CCOCC1 (stereo unspecified)	11.7µM*	-8.3	11.7µM*	-39.0	6.7%	-4.1
COC(=O)c1ccc(NC(=S)N2CCN(Cc3ccccc3OC)CC2)cc1	-5.1%	-4.1	-14.5%	-79.7*	-22.8%	-1.0
O=c1c2cc(Br)ccc2nc2n1CCCCC2	84.7%	55.1	8.5%	.	6.6%	28.8*
CCOC(=O)C1CCCN(C(=O)c2ccc3c(=O)n(Cc4ccccc4OC)c(=S)[nH]c3c2)C1 (stereo unspecified)	-22.5%	-9.8	?	-93.9*	?	-2.6
CN(C)S(=O)(=O)c1cccc(-c2nnc(SCCNCCO)n2-c2ccc(F)cc2)c1	-23.5%	27.0	-14.4%	-22.9	-22.1%	8.4
CCOC(=O)Cc1c(C(=O)OCC)nnc2c(-c3ccccc3)c(C)nn12	.	.	.	-7.0	.	.
COc1cccc2c1C(CCCC(=O)O)CCC2 (stereo unspecified)	.	.	.	-23.1	4.9%	.
COC(=O)[C@@H]1[C@@H](CO)[C@@H]2Cn3c(ccc(Br)c3=O)[C@@H]2N1Cc1cccc(F)c1	.	.	.	-3.2	.	.
COc1cc(/C=N/NC(=O)COc2ccc(Cl)cc2)ccc1OS(=O)(=O)c1ccc(C)cc1	.	-18.9	?	6.7	11.2µM*	-4.1
O=C(O)C(C(O)c1ccccc1)[n+]1ccccc1 (stereo unspecified)	73.0%	.	?	-15.3	35.6%	.
CCC1CN(C(=O)N2CCC(C(=O)NCc3ccccc3OC)CC2)c2ccccc2O1 (stereo unspecified)	13.1µM*	-18.2	?	-11.8	15.8µM*	-7.6
Cc1cc(=O)[nH]c(N/N=C/c2c(C)nn(-c3ccc(F)cc3)c2Cl)n1	10.4µM*	-12.0	4.65µM*	?	-28.5%	-1.1
CC(C)Cn1cnc2c1c(=O)n(CC(=O)NC(=O)NC(C)(C)C)c(=O)n2Cc1ccccc1	?	-7.2	2.94µM*	-3.5	?	11.8
O=C(/C=C/c1cccs1)N1CCN(c2ccc(F)cc2)CC1	?	15.0	?	4.0	7.5%	5.8
CCC(=O)N1CCN(c2ccc(NC(=O)c3cc4ccccc4o3)cc2)CC1	50.6%	42.2	?	-23.2	?	15.6*
Cc1cccc(-c2noc(-c3cc(-c4ccc(F)cc4)n[nH]3)n2)c1	.	.	.	-8.5	.	.
CC1(C(=O)Nc2ccc(Cl)c(C(F)(F)F)c2)Cc2c(-c3cccc(C(N)=O)c3)ccnc2O1 (stereo unspecified)	.	.	.	-30.8	.	.
O=C(Nc1ccc(N2CCN(C(=O)c3cccs3)CC2)cc1)c1ccc(Br)o1	?	.	11.7µM*	0.0	?	.

Screens (PubChem BioAssay)
